# Laboratory results: article PMC5540273 (PLoS ONE, 2017)
# Legend:
# Settings in all cases: concentration: 1 μM, replicates: in singlicate; n = 1
# PLK2 = tested on: PLK2
# PLK3 = tested on: PLK3
# PLK4 = tested on: PLK4
# PRKCD = tested on: PRKCD
# PRKCE = tested on: PRKCE
# PRKCH = tested on: PRKCH
# PRKCI = tested on: PRKCI
# PRKCQ = tested on: PRKCQ
# PRKD1 = tested on: PRKD1
# PRKD2 = tested on: PRKD2
# PRKD3 = tested on: PRKD3
# PRKG1 = tested on: PRKG1
# PRKG2 = tested on: PRKG2
# PRKR = tested on: T1, PRKR
# T1 construct: gene EIF2AK2
# PRKX = tested on: PRKX
# PRP4 = tested on: PRP4
# PYK2 = tested on: T2, PYK2
# T2 construct: gene PTK2B
# QSK = tested on: QSK
# RAF1 = tested on: RAF1
# RET = tested on: RET
# 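Further: KINOMEscan kinase panel screen.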
SMILES,%Inh (PLK2) [%],%Inh (PLK3) [%],%Inh (PLK4) [%],%Inh (PRKCD) [%],%Inh (PRKCE) [%],%Inh (PRKCH) [%],%Inh (PRKCI) [%],%Inh (PRKCQ) [%],%Inh (PRKD1) [%],%Inh (PRKD2) [%],%Inh (PRKD3) [%],%Inh (PRKG1) [%],%Inh (PRKG2) [%],%Inh (PRKR) [%],%Inh (PRKX) [%],%Inh (PRP4) [%],%Inh (PYK2) [%],%Inh (QSK) [%],%Inh (RAF1) [%],%Inh (RET) [%]
Cc1ccc(C)c(NC(=O)Nc2ccc(C)c(-c3ccc(C(=O)Nc4ccncc4)cc3)c2)c1 [GSK1398473],0,0,0,0,4,10,0,32,8,3,38,31,0,14,20,0,0,8,89,23
CCOc1nccc(-c2c(-c3ccc(F)cc3)ncn2C2CCNCC2)n1 [SB-249175],24,23,26,20,5,100,5,10,38,35,19,0,12,16,0,0,16,20,19,32
COC(=O)Nc1nc2ccc(Oc3ccc(CC(=O)Nc4cc(C(F)(F)F)ccc4F)cc3)cc2[nH]1 [GW680903],0,0,0,0,9,0,17,0,0,0,18,0,0,0,2,32,0,0,86,97.7
CCNc1nccc(-c2c(-c3ccc(F)cc3)ncn2C2CCN(C)CC2)n1,0,0,0,6,31,0,0,0,40,0,36,0,0,0,0,0,0,0,0,0
NCCC(NC(=O)c1cc(Br)c(-c2ccnc3[nH]ccc23)s1)c1ccccc1.O=C(O)C(F)(F)F.O=C(O)C(F)(F)F (stereo not shown) [GSK1307810],28,35,19,99.6,98.1,98.3,0,90,0,31,35,97.5,98.2,17,96.9,76,0,0,9,36
Cc1cccc(Nc2nc(NCCN)ncc2C(N)=O)c1 [GSK1292139],0,0,10,26,44,22,2,7,85,87,100,9,0,3,35,41,66,20,3,14
Cc1ccc(O)cc1Nc1ccnc2ccc(C(C)(C)C)cc12 [GW856805],29,15,27,17,31,3,39,0,0,13,30,20,29,0,17,0,9,22,14,96
O=C(Nc1c(F)cccc1F)c1cc(C(=O)c2ccccc2F)c[nH]1 [GSK1326180],0,0,0,9,0,4,2,20,11,14,0,0,0,0,3,0,6,4,6,4
Cl.Cl.NC(CNC(=O)c1cc(Br)c(-c2ccnc3[nH]ccc23)s1)c1ccccc1 (stereo not shown) [GSK1322949],74,48,41,76,93.1,92.6,36,74,0,24,62,98.5,98.4,6,92.5,87,32,22,0,30
Cn1cc(-c2ccc3c(c2)CCN3C(=O)Cc2cc(F)cc(C(F)(F)F)c2)c2c(N)ncnc21 [GSK2635225],3,0,0,18,1,0,0,17,0,14,18,0,16,15,6,16,0,10,11,35
CN(c1ccc(F)c(NC(=O)c2cccc(OC(C)(C)C#N)c2Cl)c1)c1ccc2nc(NC(=O)C3CC3)sc2n1,0,0,0,0,0,16,4,5,0,3,0,0,3,0,1,18,3,0,96.1,100
COc1cc(Nc2ccnc3cc(-c4ccncc4)ccc23)cc(OC)c1OC.Cl [GW494610],0,0,0,13,25,16,0,0,19,24,6,8,69,0,0,27,16,84,23,24
O=C(O)C(F)(F)F.O=c1[nH]ccc2nc(N[C@@H]3CCNC3)nc(Nc3cc(Cl)cc(Cl)c3)c12 [GSK2188764],26,16,81,99.6,100,97.4,85,95.1,82,93.4,96.5,61,98.5,76,95,63,98.8,38,0,51
Cc1ccc(O)cc1Nc1ccnc2cc(-c3ccc(CN4CCCCC4)o3)ccc12 [GW557777],13,0,0,0,0,0,0,0,96.5,97.8,95.1,0,0,1,0,0,5,41,7,100
Cc1ccccc1CC(=O)N1CCc2cc(-c3cn(C)c4ncnc(N)c34)ccc21 [GSK2603346],2,0,0,0,0,51,22,35,18,0,0,0,0,0,0,0,0,4,0,36
O=C(O)C(F)(F)F.O=c1[nH]ccc2nc(N[C@@H]3CCNC3)nc(Nc3ccc4c(c3)S(=O)(=O)CC4)c12 [GSK2181306],5,0,97.4,99.1,97.9,92.9,78,53,92.1,96.2,100,56,93.6,91.1,89,67,99.4,31,0,97.5
COc1ccc(NC(=O)c2ccoc2)cc1-c1ccc(C(=O)NCC2CC2)cc1 [GW810437],34,28,8,9,41,0,6,0,0,0,0,0,0,0,0,0,7,12,0,0
O=C(Nc1n[nH]c2nc(-c3cccc(O)c3)ccc12)C1CC1 [SB-711805],11,14,31,1,83,0,13,0,0,20,0,21,35,100,0,0,11,18,6,0
CN(c1ccc(NC(=O)N2CCN(CCCN3CCOCC3)CC2)cc1)c1ccnc(Nc2ccc(CS(C)(=O)=O)cc2)n1.Cl [GW830899],0,0,39,23,0,0,43,0,0,0,0,0,100,0,63,0,16,0,28,6
Nc1cccc(-c2ccc3c(N)n[nH]c3c2)c1 [GSK2193613],0,0,4,68,11,61,0,20,0,2,0,20,19,0,7,19,5,0,0,5
